Measured values taken from ChEMBL document CHEMBL1157539, “Thousands of chemical starting points for antimalarial lead identification” (Nature, 2010).

Key:
Format in all cases: functional
[1] = system: Plasmodium falciparum; test: GSK_TCMDC: Inhibition of Plasmodium falciparum 3D7 in whole red blood cells, using parasite LDH activity as an index of growth. Test compounds present at 2uM
[2] = system: Plasmodium falciparum; test: GSK_TCMDC: Inhibition of Plasmodium falciparum Dd2 in whole red blood cells, using parasite LDH activity as an index of growth. Test compounds present at 2uM
[3] = system: HepG2; test: GSK_TCMDC: Percent inhibition of human HepG2 cell line. Test compounds present at 10uM.

| Structure (SMILES) | Inhibition [1] [%] | Inhibition [2] [%] | Inhibition [3] [%] |
| --- | --- | --- | --- |
| COc1ccc(-c2ccc(NC(=O)c3ccc(C#N)cc3)cc2)cc1CNC(C)C.O=C(O)C(F)(F)F | 100 | 38 | 19 |
| O=C(c1cc(C(=O)Nc2ccc(F)cc2)c(=O)n(-c2ccc(F)cc2)c1)c1cc(Cl)ccc1O | 100 | 98 | 13 |
| COc1ccccc1C1CCN(C2CCC(NC(=O)/C=C/c3cccc(C(F)(F)F)c3)CC2)CC1 (stereo not given) | 99 | 34 | 38 |
| Cc1nccn1Cc1cc(C(C)(C)C)c(O)c(C(C)(C)C)c1 | 99 | 0 | 8 |
| CC(=O)Nc1ncc(C(=O)Nc2cccc(-c3cccc(-c4nc5cc(C(F)(F)F)ccc5[nH]4)c3)c2)s1 | 100 | 99 | 76 |
| COc1ccc2nccc([C@@H](O)CN3CCC(NCc4cc5ccccc5o4)CC3)c2c1.O=C(O)C(=O)O | 96 | 72 | 17 |
| N#Cc1cncc(-c2nc3c(N4CCCC(N)C4)cccc3n2CCNCc2ccccc2)c1.O=C(O)C(F)(F)F (stereo not given) | 100 | 1 | 8 |
| COc1ccc2nccc([C@@H](O)CN3CCC(NCc4ccc5c(c4)N(C)C(=O)CO5)CC3)c2c1.O=C(O)C(=O)O | 100 | 95 | 0 |
| CCOc1cc(C(=O)NC2CCN(Cc3ccccc3)CC2)ccc1-c1nc2cc(Cl)c(F)cc2[nH]1 | 100 | 51 | 13 |
| Cc1ccccc1C1CCN(C2CCC(NC(=O)/C=C/c3ccc(F)c(F)c3)CC2)CC1 (stereo not given) | 93 | 7 | 34 |
